High-throughput results as filed in PubChem BioAssay.
TDP1 cell CPT = DT40-hTDP1 cell growth loss with CPT | chicken DT40 Tdp1-/-;hTDP1 cells + 20 nM CPT, ATP luminescence, 48 h | Potency, µM (top dose mostly 46.2 µM), inactives show top-dose activity change, negative = growth inhibition, hits mostly inhibitors | AID 686979 | 420,000 tested, 12% active; note: potency is the fitted concentration of half-maximal effect; nearly all actives have a fitted effect of over 55% in size
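Cell growth measured by CellTiter-Glo luminescence after a minimum 48 h, 37 C compound exposure with 20 nM CPT in Tdp1-knockout DT40 cells stably expressing hTDP1, seeded 400/well; qHTS titration format.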
HT1080 IDH1KD tx = kills HT-1080 cells with IDH1 knockdown. HT-1080 IDH1 knockdown viability, ATP luminescence, 48 h. Potency, µM (doses to about 46.1 µM), for the others: top-dose activity, negative = toxicity, usual class: cytotoxic. 360,000 tested, 2% active;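 note: potency is the fitted concentration of half-maximal effect; 0% = DMSO wells and -100% = cell-free medium wells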
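Knockdown cells (IDH1KD HT-1080) received compounds 2 h after plating at 750 cells/well and were kept 48 h at 37 °C in 5% FBS RPMI. A CellTiter-Glo luminescence read gave % activity for curve fitting.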
IL-1B inflam inh = inhibitors of inflammasome signaling (IL-1 beta secretion); THP-1 LPS/ATP IL-1B secretion, AlphaLISA, 16 h; stronger effect = lower value; activity change, % at 57.5 µM; 360,000 tested, 4.7% active; in the data active = activity change below about -50%; inconclusive = mostly about -30% to -49%
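Secreted IL-1B measured by AlphaLISA bead assay after 16 h compound exposure of THP-1 cells; compounds (final up to 57.5 uM) added 1 h before LPS (250 ng/mL) and ATP (1.25 mM) stimulation; lower signal means less secretion.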
TDP1 cell noCPT = qHTS for Inhibitors of human tyrosyl-DNA phosphodiesterase 1 (TDP1): qHTS in cells in absence of CPT; DT40 Tdp1-/- hTDP1 cells, no CPT, ATP luminescence, 48 h; Potency, µM (top dose mostly 46.2 µM), without a hit: at the highest dose activity change, negative = growth inhibition, hits mostly inhibitors; 420,000 tested, 15% active; note: potency is the fitted concentration of half-maximal effect; nearly all actives have a fitted effect of over 55% in size
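Growth kinetics read by CellTiter-Glo luminescence after ≥48 hr at 37 °C. Cells: DT40 Tdp1-/- stably carrying human TDP1, 400 per well, compound exposure in the absence of CPT (DMSO vehicle).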
HT1080NT lethal = kills 2HG-producing HT-1080-NT fibrosarcoma cells; AID 686970; Potency, µM (highest dose often 46.1 µM), for the others: top-dose activity, negative = less viability, most hits filed as cytotoxic; HT-1080-NT fibrosarcoma viability, CellTiter-Glo ATP luminescence, 48 h; 360,000 tested, 1.6% active;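 note: NT is the 2HG producing partner of a matched IDH1 knockdown line; potency is the fitted concentration of half-maximal effect; 0% = DMSO-treated cells and -100% = media-only wells without cells; nearly all actives have a fitted effect of over 55% in size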
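Viability of the 2HG-overproducing fibrosarcoma line after 48 hours of compound exposure at 37 degrees C was determined by luminescence with CellTiter-Glo, and concentration-effect curves were then fitted and categorized.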
12-LOX inh = ALOX12 (human) lipoxygenase inhibition | P18054 | purified 12hLO, xylenol orange hydroperoxide absorbance | Potency, µM (titrated, usually from 108 µM), inactives show top-dose activity change, negative = inhibition, most hits filed as inhibitors | 580,000 tested, 1.1% active; note: potency is the fitted concentration of half-maximal effect
Target sequence (P18054 whole entry, looked up): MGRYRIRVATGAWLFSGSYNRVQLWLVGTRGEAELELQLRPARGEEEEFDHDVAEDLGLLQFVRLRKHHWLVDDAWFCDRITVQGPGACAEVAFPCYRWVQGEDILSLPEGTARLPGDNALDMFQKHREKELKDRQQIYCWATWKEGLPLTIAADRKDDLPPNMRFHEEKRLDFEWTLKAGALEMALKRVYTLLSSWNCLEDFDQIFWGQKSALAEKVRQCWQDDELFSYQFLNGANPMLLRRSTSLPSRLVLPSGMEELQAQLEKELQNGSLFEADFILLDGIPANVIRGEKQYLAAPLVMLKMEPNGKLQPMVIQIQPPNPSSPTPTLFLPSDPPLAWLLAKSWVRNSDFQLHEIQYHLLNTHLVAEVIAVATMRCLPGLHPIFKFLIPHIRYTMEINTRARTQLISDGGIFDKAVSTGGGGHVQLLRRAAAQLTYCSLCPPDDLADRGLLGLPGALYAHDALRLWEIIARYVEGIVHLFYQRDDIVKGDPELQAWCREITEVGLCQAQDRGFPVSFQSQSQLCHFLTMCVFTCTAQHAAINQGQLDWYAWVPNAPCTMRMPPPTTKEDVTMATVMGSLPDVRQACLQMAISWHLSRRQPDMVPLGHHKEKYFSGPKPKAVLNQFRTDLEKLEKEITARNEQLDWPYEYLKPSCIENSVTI
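Purified human 12hLO (150 nM final) in 25 mM Hepes, 0.01% Triton X-100, pH 7.0 was preincubated 15 min at room temperature with compound. Then 40 uM arachidonic acid was added, 30 min. Hydroperoxide was read by Fe-XO absorbance ratio 573/405 nm.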
The depositor's hits bear a star; u = inconclusive; x = no result shown; [ ] = remark or other dose. The full list was thinned out, with hits kept by preference. Unless noted, calls come from the whole dose curve; as a rule, active = well fitted curve in the direction sought with a large enough effect; inconclusive = small, poorly fitted or top-dose-only effect, or another doubt; inactive = no such curve, though single readings can be large; an effect the other way counts as inactive or inconclusive. Unless noted, % is set by controls: 0 for no effect and ±100 for the full control effect.

SMILES	TDP1 cell CPT	HT1080 IDH1KD tx	IL-1B inflam inh	TDP1 cell noCPT	HT1080NT lethal	12-LOX inh
CCOC(=O)c1[nH]c2c(c1C)/C(=N/O)CCC2	x	x	x	x	x	1.8%
CC1CCN(S(=O)(=O)c2ccc3nc(NCc4ccccc4)ccc3c2)CC1	10.3µM*	x	x	10.3µM*	x	u
O=C(NCc1cccs1)c1nc2c(nnn2Cc2ccccc2Cl)c(=O)[nH]1	4.11µM*	3.26µM*	0.0	2.59µM*	4.61µM*	-2.6%
S=C(NCc1ccncc1)Nc1cc(Cl)cc(Cl)c1	u	u	-54.2*	-16.7%	-19.5%	17.4%
CCCNC(=O)C1(C)CCCN(Cc2ccccc2F)C1 (stereo unspecified)	-23.2%	0.0%	23.7	-17.0%	6.7%	10.5%
CCN(C(=O)Cn1c(=O)n(Cc2ccc3c(c2)OCO3)c(=O)c2ccc(C(=O)NC3CCCCC3)cc21)c1cccc(C)c1	14.6µM*	x	x	16.4µM*	x	0.0%
Cc1ccc(C)c(N2CCN(C(=O)Cn3ncc4c([nH]c5ccc(C)cc54)c3=O)CC2)c1	14.6µM*	16.4%	5.6	13µM*	15.3%	-0.3%
CC(C)c1nc(SCC(=O)NC2CCCC2)c2ccccc2n1	-25.8%	1.1%	u	u	-16.4%	-21.4%
C=CCc1cccc(/C=N/c2ncn[nH]2)c1O	3.0%	1.1%	0.0	6.3%	9.4%	-8.9%
CC(C)(C)n1ncc2c(=O)n(CC(=O)c3ccc(Cl)cc3)cnc21	23.1µM*	-0.3%	-8.9	23.1µM*	-11.2%	1.9%
N#Cc1c(F)cccc1NCC12CC3CC(CC(C3)C1)C2	x	x	x	x	x	-26.7%
Cc1ccc(-c2[nH]ncc2/C=N/n2c(COc3ccccc3)nc3ccccc3c2=O)cc1	u	u	-91.8*	u	u	10.7%
CN1CCCCC(NC(=O)c2cccs2)C1=O (stereo unspecified)	x	x	x	x	x	1.7%
CCOC(=O)Cc1ccc(Nc2nc3cc(-c4ccccc4C)sc3c(=O)n2C)cc1	u	u	u	u	u	-4.7%
CCOc1ccccc1NC(=O)N1CCCN(C(=O)C2CC2)C(c2ccccc2)CC(=O)NCC1 (stereo unspecified)	x	x	x	x	x	28.7%
CCOc1ccccc1CNC(=O)CCCN1C(=O)COc2ccc(C)cc21	u	x	x	18.4µM*	x	-8.1%
CCN(CC)S(=O)(=O)c1cc(C(=O)Nc2cc(C)on2)ccc1Cl	-27.3%	-10.2%	-6.3	u	1.9%	-5.4%
O=C1OC[C@H]2CCCN2C(=O)[C@@H](CC(=O)N(CCO)Cc2ccccc2)C/C=C\CC[C@H]1Cc1ccc(F)cc1	16.4µM*	-10.8%	u	20.6µM*	0.6%	-10.1%
Cn1c(C=O)c(C#Cc2ccccc2)c2ccccc21	u	-25.7%	49.1	23.1µM*	5.3%	-3.2%
COCc1nc(N2CCN(c3ccc(OC)cc3)CC2)ncc1C(=O)O	x	x	x	x	x	2.8%
OCCC1CN(Cc2ccccc2OC2CCCC2)CCN1Cc1ccsc1 (stereo unspecified)	u	7.1%	-5.9	14.6µM*	1.0%	-0.3%
O=C(c1ccc([N+](=O)[O-])s1)N1CCN(c2ccccn2)CC1	23.1µM*	u	44.2	14.6µM*	-24.1%	11.5%
CC(=O)c1ccc(NS(=O)(=O)c2ccc3[nH]c4c(c3c2)CCCC4)cc1	-3.9%	x	x	-26.1%	x	u
O=C1CCC[C@@H]2C[C@@]3(C[C@@H]4CCN1[C@H]24)Nc1cc(Cl)c(Cl)cc1NC3=NCc1ccccc1	18.4µM*	2.5%	-18.6	20µM*	1.5%	-17.2%
CC(=O)NCCNc1nc2c(-c3ccccc3)nnn2c2ccccc12	u	-11.6%	28.3	8.2µM*	-7.6%	-3.3%
SMILES	TDP1 cell CPT	HT1080 IDH1KD tx	IL-1B inflam inh	TDP1 cell noCPT	HT1080NT lethal	12-LOX inh
Cc1nn(Cc2ccc(Cl)c(Cl)c2)c(C)c1NC(=O)c1cc(-c2ccc3c(c2)OCO3)on1	18.4µM*	u	-13.0	20.6µM*	u	17.5%
CO/N=C/NC(=O)c1ccc([N+](=O)[O-])c(CS(=O)(=O)c2ccc(Cl)cc2)c1	7.31µM*	19.3%	0.0	10.3µM*	13.6%	0.0%
Cc1ccc(S(=O)(=O)N2CCCCC2)cc1NC(=O)c1cncc(Br)c1	u	-24.7%	-2.6	u	-0.2%	1.9%
Cc1cccc(-c2c3c(=O)n(C)c(=O)n(C)c3cn2C(C)C)c1	16.4µM*	-24.4%	-1.9	20.6µM*	-18.9%	u
C/C(=N\NC(=O)C1(C)CC1(Br)Br)c1ccc(NC(=O)c2ccc(C)o2)cc1 (stereo unspecified)	13µM*	-8.7%	51.1	18.4µM*	-0.1%	22.3%
CS(=O)(=O)N1CCC(C2CCN(C(=O)C3CC=CCC3)C2)CC1 (stereo unspecified)	x	x	x	x	x	38.3%
COc1ccc(-c2csc3ncnc(N4CCN(S(=O)(=O)c5cccc(Br)c5)CC4)c23)cc1	23.1µM*	0.0%	3.3	9.2µM*	7.0%	-2.2%
c1ccc(SCCN2CCN(c3ccccc3)CC2)cc1	-15.8%	-0.6%	-0.9	-13.6%	0.2%	12.6µM*
S=C(NCCc1ccc(Cl)cc1)NC1CCCC1	u	12.7%	3.1	u	9.0%	u
Fc1ccc(OC2CN(Cc3ccc(C(F)(F)F)cc3)C2)c(F)c1	x	x	x	x	x	7.4%[6.33 µM]
CN1CCN(c2cc(-c3ccc(F)cc3C(F)(F)F)nc(N)n2)CC1	x	x	x	x	x	41.1%
COc1ncccc1N1CC2(COCC(=O)N(Cc3cccc(OC(F)(F)F)c3)C2)C1	x	x	x	x	x	3.4%[176 µM]
COc1cc(NC(=O)C2=COCCO2)c(OC)cc1Cl	-9.5%	-4.4%	-4.1	-18.8%	-0.4%	-0.7%
Cc1ccc(CN2CCC2(C)C(=O)NC2CCc3ccccc32)cc1 (stereo unspecified)	u	-21.6%	0.6	23.1µM*	-17.4%	u
CC(C)CNc1ncnc2[nH]ncc12	-14.1%	-0.9%	37.0	-22.6%	-3.8%	-12.7%
Cc1ccc(SC2=C[C@@]3(O)CC[C@@H](O)[C@@](Sc4ccc(C)cc4)(C2=O)[C@H]3O)cc1	23.1µM*	-22.1%	-7.8	u	-26.6%	u
O=C(N[C@@H]1C[C@H](Cn2cc(C3CC3)nn2)[C@@H](O)[C@H]1O)c1cncnc1	x	x	x	x	x	65.4%[176 µM]
COc1ccc(-c2coc3cc4oc(=O)cc(-c5ccccc5)c4cc23)cc1F	3.66µM*	3.66µM*	45.5	4.61µM*	6.51µM*	-5.0%
